Laboratory results reported in PubChem BioAssay AID1159580 (chemical genetic matrix, 2015).
The whole screen tested about 5,500 compounds, of which about 2,000 (36%) were called active. About 18% were inconclusive and are not listed. No stated cut-off is given here; in the data, active means normalized growth mostly below about 0.91 (no sharp cut-off); inconclusive means no clear call, values can overlap the other calls; inactive means mostly above about 0.92. The list shows a part of the results.

Test: chemical genetic growth profiling, strain panel (AID 1159580);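 further: tested at 20 µM; growth read once vehicle control cultures reached saturation at 30 °C; 1 = growth at the plate median or of vehicle wells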
Conditions: growth OD

Measured: normalized growth

N#CC(O[C@@H]1O[C@H](CO[C@@H]2O[C@H](CO)[C@@H](O)[C@H](O)[C@H]2O)[C@@H](O)[C@H](O)[C@H]1O)c1ccccc1 (some centres not stated)
inactive: S. cerevisiae deletion strains, locus YJR043C, strain POL32, stronger effect = lower value 1.01 | S. cerevisiae deletion strains, locus YJR066W, strain TOR1, stronger effect = lower value 0.921 | S. cerevisiae deletion strains, locus YJR075W, strain HOC1, stronger effect = lower value 0.999 | S. cerevisiae deletion strains, locus YKL009W, strain mrt4, stronger effect = lower value 0.99 | S. cerevisiae deletion strains, locus YKL068W, stronger effect = lower value 0.991 | S. cerevisiae deletion strains, locus YKL085W, strain MDH1 (second series), stronger effect = lower value 0.987 | S. cerevisiae deletion strains, locus YKL085W, strain MDH1, stronger effect = lower value 0.987 | S. cerevisiae deletion strains, locus YKL160W, strain elf1, stronger effect = lower value 0.983 | S. cerevisiae deletion strains, locus YKR001C, strain vps1, stronger effect = lower value 0.988 | S. cerevisiae deletion strains, locus YKR026C, strain gcn3, stronger effect = lower value 0.977 | S. cerevisiae deletion strains, locus YKR091W, strain srl3, stronger effect = lower value 0.979 | S. cerevisiae deletion strains, locus YLL001W, strain dnm1, stronger effect = lower value 0.984 | S. cerevisiae deletion strains, locus YLL026W, stronger effect = lower value 0.981 | S. cerevisiae deletion strains, locus YLL041C, strain sdh2, stronger effect = lower value 0.991 | S. cerevisiae deletion strains, locus YLR027C, strain aat2, stronger effect = lower value 0.987 | S. cerevisiae deletion strains, locus YLR039C, strain RIC1, stronger effect = lower value 1.01 | S. cerevisiae deletion strains, locus YLR058C, strain SHM2, stronger effect = lower value 1.01 | S. cerevisiae deletion strains, locus YLR102C, strain apc9, stronger effect = lower value 0.983 | S. cerevisiae deletion strains, locus YLR113W, strain HOG1, stronger effect = lower value 1.03 | S. cerevisiae deletion strains, locus YLR221C, strain rsa3, stronger effect = lower value 0.976 | S. cerevisiae deletion strains, locus YLR258W, strain gsy2, stronger effect = lower value 0.982 | S. cerevisiae deletion strains, locus YLR262C, strain YPT6 (second series), stronger effect = lower value 0.991 | S. cerevisiae deletion strains, locus YLR262C, strain YPT6, stronger effect = lower value 1.04 | S. cerevisiae deletion strains, locus YLR268W, strain sec22, stronger effect = lower value 0.972 | S. cerevisiae deletion strains, locus YLR320W, strain mms22, stronger effect = lower value 0.968 | S. cerevisiae deletion strains, locus YLR330W, strain CHS5, stronger effect = lower value 1.01 | S. cerevisiae deletion strains, locus YLR342W, strain FKS1 (second series), stronger effect = lower value 1.03 | S. cerevisiae deletion strains, locus YLR342W, strain FKS1, stronger effect = lower value 0.967 | S. cerevisiae deletion strains, locus YLR357W, strain rsc2, stronger effect = lower value 0.948 | S. cerevisiae deletion strains, locus YLR370C, strain arc18, stronger effect = lower value 0.991 | S. cerevisiae deletion strains, locus YLR371W, strain rom2, stronger effect = lower value 1.01 | S. cerevisiae deletion strains, locus YLR384C, strain iki3, stronger effect = lower value 0.96 | S. cerevisiae deletion strains, locus YLR418C, strain cdc73, stronger effect = lower value 1.02 | S. cerevisiae deletion strains, locus YML016C, strain PPZ1, stronger effect = lower value 0.986 | S. cerevisiae deletion strains, locus YML032C, strain rad52, stronger effect = lower value 1.01 | S. cerevisiae deletion strains, locus YML120C, strain ndi1, stronger effect = lower value 0.991 | S. cerevisiae deletion strains, locus YML124C, strain tub3, stronger effect = lower value 0.999 | S. cerevisiae deletion strains, locus YMR058W, strain fet3, stronger effect = lower value 0.989 | S. cerevisiae deletion strains, locus YMR078C, strain ctf18, stronger effect = lower value 1 | S. cerevisiae deletion strains, locus YMR125W, strain sto1, stronger effect = lower value 0.965 | S. cerevisiae deletion strains, locus YMR129W, stronger effect = lower value 0.985 | S. cerevisiae deletion strains, locus YMR205C, strain PFK2, stronger effect = lower value 0.985 | S. cerevisiae deletion strains, locus YMR223W, strain ubp8, stronger effect = lower value 1.01 | S. cerevisiae deletion strains, locus YMR231W, strain pep5, stronger effect = lower value 0.964 | S. cerevisiae deletion strains, locus YMR307W, strain GAS1, stronger effect = lower value 1.01 | S. cerevisiae deletion strains, locus YNL067W, strain RPL9B, stronger effect = lower value 1.03 | S. cerevisiae deletion strains, locus YNL071W, strain lat1, stronger effect = lower value 0.98 | S. cerevisiae deletion strains, locus YNL183C, strain NPR1, stronger effect = lower value 0.976 | S. cerevisiae deletion strains, locus YNL209W, strain ssb2, stronger effect = lower value 0.984 | S. cerevisiae deletion strains, locus YNL233W, strain BNI4, stronger effect = lower value 1.04 | S. cerevisiae deletion strains, locus YNL248C, strain rpa49, stronger effect = lower value 0.983 | S. cerevisiae deletion strains, locus YNL250W, strain rad50, stronger effect = lower value 0.969 | S. cerevisiae deletion strains, locus YNL271C, strain bni1, stronger effect = lower value 0.986 | S. cerevisiae deletion strains, locus YNL298W, strain CLA4, stronger effect = lower value 0.996 | S. cerevisiae deletion strains, locus YNL307C, strain MCK1, stronger effect = lower value 0.991 | S. cerevisiae deletion strains, locus YNL322C, strain KRE1 (second series), stronger effect = lower value 0.977 | S. cerevisiae deletion strains, locus YNR049C, strain mso1, stronger effect = lower value 0.984 | S. cerevisiae deletion strains, locus YNR052C, strain pop2, stronger effect = lower value 0.989 | S. cerevisiae deletion strains, locus YOL006C, strain TOP1, stronger effect = lower value 1.05 | S. cerevisiae deletion strains, locus YOL012C, strain htz1 1.19 | S. cerevisiae deletion strains, locus YOL147C, strain pex11, stronger effect = lower value 0.989 | S. cerevisiae deletion strains, locus YOR001W, strain rrp6, stronger effect = lower value 0.946 | S. cerevisiae deletion strains, locus YOR061W, strain CKA2, stronger effect = lower value 0.993 | S. cerevisiae deletion strains, locus YOR069W, strain VPS5, stronger effect = lower value 0.993 | S. cerevisiae deletion strains, locus YOR070C, strain gyp1, stronger effect = lower value 0.967 | S. cerevisiae deletion strains, locus YOR080W, strain dia2, stronger effect = lower value 0.966 | S. cerevisiae deletion strains, locus YOR083W, strain WHI5, stronger effect = lower value 0.976 | S. cerevisiae deletion strains, locus YOR106W, strain vam3, stronger effect = lower value 0.989 | S. cerevisiae deletion strains, locus YOR136W, strain idh2, stronger effect = lower value 0.994 | S. cerevisiae deletion strains, locus YOR144C, strain elg1, stronger effect = lower value 0.99 | S. cerevisiae deletion strains, locus YOR184W, strain ser1, stronger effect = lower value 1.04 | S. cerevisiae deletion strains, locus YOR231W, strain MKK1, stronger effect = lower value 0.974 | S. cerevisiae deletion strains, locus YOR265W, strain rbl2, stronger effect = lower value 0.981 | S. cerevisiae deletion strains, locus YOR270C, strain vph1, stronger effect = lower value 0.98 | S. cerevisiae deletion strains, locus YOR290C, strain snf2, stronger effect = lower value 0.988 | S. cerevisiae deletion strains, locus YOR316C, strain cot1, stronger effect = lower value 0.985 | S. cerevisiae deletion strains, locus YPL051W, strain arl3, stronger effect = lower value 0.98 | S. cerevisiae deletion strains, locus YPL078C, strain atp4, stronger effect = lower value 0.984 | S. cerevisiae deletion strains, locus YPL106C, strain sse1, stronger effect = lower value 0.972 | S. cerevisiae deletion strains, locus YPL240C, strain hsp82, stronger effect = lower value 0.985 | S. cerevisiae deletion strains, locus YPL256C, strain CLN2, stronger effect = lower value 0.969 | S. cerevisiae deletion strains, locus YPR119W, strain clb2, stronger effect = lower value 1.01 | S. cerevisiae deletion strains, locus YPR141C, strain kar3, stronger effect = lower value 0.981 | S. cerevisiae deletion strains, locus YPR163C, strain tif3, stronger effect = lower value 0.992 | S. cerevisiae deletion strains, locus YPR167C, strain met16, stronger effect = lower value 0.973 | S. cerevisiae deletion strains, strain wtn01, stronger effect = lower value 0.984 | S. cerevisiae strains, strain wild type, stronger effect = lower value 1.02
